# In PubChem BioAssay (Tox21):
# Where “and” joins values, the source holds several entries; their conditions need not be identical. Equal entries are not always repeated. Results filed as inconclusive are left out. Entries that show only a call come without a potency. The source holds several records for some structures; these can differ, active in one and inactive in another. Calls of active or inactive are those of the source. Calls follow the shape of the dose curve; as a rule, active = well fitted curve in the direction sought with a large enough effect in the repeat runs; inconclusive = weak or mixed curves; inactive = no such curve, though single readings can be large; an effect the other way counts as inactive or inconclusive.
# Tests used:
# [1] = qHTS RealTime-Glo MT Cell Viability Assay in HEK293 cells - 16 hour (AID 1224872); also: nearly all actives have a fitted effect of over 50% in size; also: potency is read from the fitted curve at half-maximal effect
# Method in brief: (§1)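 Luminescence generated by NanoLuc from substrate produced by living HEK293 cells served as the viability signal. Each value reflects the reading at its stated time point during continuous 40 h compound exposure at 37 C.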
# [2] = qHTS RealTime-Glo MT Cell Viability Assay in HEK293 cells - 40 hour (AID 1224874); settings: RealTime-Glo luminescence; max response: stronger effect = lower value; also: nearly all actives have a fitted effect of over 50% in size; also: potency is read from the fitted curve at half-maximal effect
# Method in brief: (§2)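 Nonlytic bioluminescent viability monitoring. HEK293 at 600 cells/well with reagent; 5 h settle; compound transfer by pintool; plates held at 37 C and read at set time points.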
# [3] = A CellTox Green Cytotoxicity Assay to monitor cytotoxicity in HEK293 cells - 24 hour (AID 1224875); also: nearly all actives have a fitted effect of over 45% in size; also: potency is read from the fitted curve at half-maximal effect
# Method in brief: (§3)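 Cytotoxicity was tracked continuously in HEK293 cells by a DNA-binding dye excluded from viable cells. Compounds were transferred in DMSO 5 h after seeding; fluorescence was recorded at intervals up to 40 h.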
# [4] = A CellTox Green Cytotoxicity Assay to monitor cytotoxicity in HepG2 cells - 16 hour (AID 1224876); also: nearly all actives have a fitted effect of over 45% in size
# Method in brief: (§4)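 Real-time, homogeneous cytotoxicity readout: dead-cell DNA staining by CellTox Green in HepG2 monolayers, fluorescence measured at timed intervals up to 40 h of continuous compound exposure.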
# [5] = qHTS RealTime-Glo MT Cell Viability Assay in HepG2 cells - 32 hour (AID 1224877); also: nearly all actives have a fitted effect of over 55% in size
# Method in brief: (§5)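 Tox21 10K library screened in qHTS format on HepG2 cells carrying RealTime-Glo reagents. Compounds were added after a 5 h preincubation, and the luminescent signal from continuous culture was measured repeatedly during 40 h treatment.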
# [6] = A CellTox Green Cytotoxicity Assay to monitor cytotoxicity in HepG2 cells - 24 hour (AID 1224878); also: nearly all actives have a fitted effect of over 45% in size; also: potency is read from the fitted curve at half-maximal effect
# Method in brief: as §4
# [7] = A CellTox Green Cytotoxicity Assay to monitor cytotoxicity in HepG2 cells - 40 hour (AID 1224879); also: nearly all actives have a fitted effect of over 40% in size; also: potency is read from the fitted curve at half-maximal effect
# Method in brief: as §4
# [8] = qHTS RealTime-Glo MT Cell Viability Assay in HEK293 cells - 0 hour (AID 1224880); also: top concentration of the series differs between compounds; nearly all actives have a fitted effect of over 45% in size
# Method in brief: as §2
# [9] = A CellTox Green Cytotoxicity Assay to monitor cytotoxicity in HEK293 cells - 32 hour (AID 1224881); also: nearly all actives have a fitted effect of over 40% in size
# Method in brief: as §3
# [10] = A CellTox Green Cytotoxicity Assay to monitor cytotoxicity in HepG2 cells - 0 hour (AID 1224882); also: nearly all actives have a fitted effect of over 35% in size
# Method in brief: as §4
# [11] = A CellTox Green Cytotoxicity Assay to monitor cytotoxicity in HepG2 cells - 32 hour (AID 1224883); also: nearly all actives have a fitted effect of over 50% in size; also: potency is read from the fitted curve at half-maximal effect
# Method in brief: as §4
# [12] = A CellTox Green Cytotoxicity Assay to monitor cytotoxicity in HEK293 cells - 8 hour (AID 1224884); also: nearly all actives have a fitted effect of over 35% in size
# Method in brief: as §3
# [13] = qHTS RealTime-Glo MT Cell Viability Assay in HepG2 cells - 16 hour (AID 1224885); also: nearly all actives have a fitted effect of over 50% in size
# Method in brief: as §5
# [14] = qHTS RealTime-Glo MT Cell Viability Assay in HEK293 cells - 8 hour (AID 1224887); also: nearly all actives have a fitted effect of over 50% in size; also: potency is read from the fitted curve at half-maximal effect
# Method in brief: as §2
# [15] = A CellTox Green Cytotoxicity Assay to monitor cytotoxicity in HEK293 cells - 16 hour (AID 1224888); also: nearly all actives have a fitted effect of over 35% in size
# Method in brief: as §3
# [16] = qHTS RealTime-Glo MT Cell Viability Assay in HepG2 cells - 0 hour (AID 1224889); also: nearly all actives have a fitted effect of over 50% in size
# Method in brief: as §5
# [17] = A CellTox Green Cytotoxicity Assay to monitor cytotoxicity in HepG2 cells - 8 hour (AID 1224890); also: nearly all actives have a fitted effect of over 45% in size
# Method in brief: as §4
# [18] = qHTS assay to identify small molecule antagonists of the estrogen receptor alpha (ER-alpha) signaling pathway using the BG1 cell line in the presence of 0.1 nM 17-beta-estradiol - cell viability counter screen (AID 1259241); also: nearly all actives have a fitted effect of over 40% in size; also: potency is read from the fitted curve at half-maximal effect
# Method in brief: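 Live-cell protease activity (CellTiter-Fluor fluorescence, 30 min) was read in the same wells after VM7Luc4E2 cells had been exposed to compounds with 0.1 nM 17beta-estradiol for 22 hr at 37C.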
# [19] = qHTS RealTime-Glo MT Cell Viability Assay in HepG2 cells - 8 hour (AID 1224873); also: nearly all actives have a fitted effect of over 55% in size
# Method in brief: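 HepG2 cells mixed with RealTime-Glo MT reagents (NanoLuc plus cell-permeant prosubstrate) were seeded at 600 cells/well, incubated 5 h at 37 C/5% CO2, then pinned with compounds in DMSO; nonlytic luminescence tracked viability during 40 h treatment.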
# [20] = qHTS RealTime-Glo MT Cell Viability Assay in HEK293 cells - 24 hour (AID 1224886); also: nearly all actives have a fitted effect of over 50% in size; also: potency is read from the fitted curve at half-maximal effect
# Method in brief: as §1
smiles,measurement,setting,value
O=[N+]([O-])c1cccc(C(F)(F)F)c1,Potency,[1],inactive
same,max response,[2],7.87% (inactive)
same,Potency,[3],inactive
same,Potency,[4],inactive
same,Potency,[5],inactive
same,Potency,[6],inactive
same,Potency,[7],inactive
same,Potency,[8],inactive
same,Potency,[9],inactive
same,Potency,[10],inactive
same,Potency,[11],inactive
same,Potency,[12],inactive
same,Potency,[13],inactive
same,Potency,[14],inactive
same,Potency,[15],inactive
same,Potency,[16],inactive
same,Potency,[17],inactive
same,Potency,[18],inactive
CCCCC/C=C\C/C=C\CCCCCCCC(=O)O,Potency,[1],inactive
same,Potency,[19],inactive
same,Potency,[4],inactive
same,Potency,[5],inactive
same,Potency,[6],inactive
same,Potency,[7],inactive
same,Potency,[8],inactive
same,Potency,[9],inactive
same,Potency,[10],inactive
same,Potency,[11],inactive
same,Potency,[12],inactive
same,Potency,[13],inactive
same,Potency,[20],inactive
same,Potency,[14],inactive
same,Potency,[15],inactive
same,Potency,[16],inactive
same,Potency,[17],inactive
Cc1cc(C(C#N)c2ccc(Cl)cc2)c(Cl)cc1NC(=O)c1cc(I)cc(I)c1O (configuration not stated),Potency,[1],inactive
same,Potency,[19],inactive
same,Potency,[3],inactive
same,Potency,[4],inactive
same,Potency,[6],inactive
same,Potency,[7],inactive
same,Potency,[8],inactive
same,Potency,[9],inactive
same,Potency,[10],inactive
same,Potency,[11],inactive
same,Potency,[12],inactive
same,Potency,[13],inactive
same,Potency,[20],inactive
same,Potency,[14],inactive
same,Potency,[15],inactive
same,Potency,[16],inactive
same,Potency,[17],inactive
S=c1nccc[nH]1,Potency,[1],inactive
same,max response,[2],13.6% (inactive)
same,Potency,[3],inactive
same,Potency,[4],inactive
same,Potency,[5],inactive
same,Potency,[6],inactive
same,Potency,[7],inactive
same,Potency,[8],inactive
same,Potency,[9],inactive
same,Potency,[10],inactive
same,Potency,[11],inactive
same,Potency,[12],inactive
same,Potency,[13],inactive
same,Potency,[20],inactive
same,Potency,[14],inactive
same,Potency,[16],inactive
same,Potency,[17],inactive
Oc1c(I)cc(Cl)c2cccnc12,Potency,[1],inactive
same,Potency,[19],inactive
same,Potency,[3],inactive
same,Potency,[4],inactive
same,Potency,[5],inactive
same,Potency,[6],inactive
same,Potency,[7],34.6 µM (active) and 5.35 µM (active)
same,Potency,[10],inactive
same,Potency,[11],inactive
same,Potency,[12],inactive
same,Potency,[13],inactive
same,Potency,[20],34.6 µM (active) and inactive
same,Potency,[14],inactive
same,Potency,[15],inactive
same,Potency,[16],inactive
same,Potency,[17],inactive
same,Potency,[18],inactive
CCOC(=O)c1ccc(C2CCC(NC[C@H](O)COc3ccc(O)c(NS(C)(=O)=O)c3)CC2)cc1 (some centres not stated),Potency,[1],20.2 µM (active)
same,Potency,[2],20.2 µM (active)
same,Potency,[6],50.7 µM (active)
same,Potency,[7],45.2 µM (active)
same,Potency,[8],inactive
same,Potency,[10],inactive
same,Potency,[11],45.2 µM (active)
same,Potency,[12],inactive
same,Potency,[20],20.2 µM (active)
same,Potency,[14],20.2 µM (active)
same,Potency,[15],inactive
same,Potency,[17],inactive
same,Potency,[18],inactive
COc1cccc(OC)c1C(=O)O,Potency,[1],inactive
same,max response,[2],0.328% (inactive)
same,Potency,[4],inactive
same,Potency,[5],inactive
same,Potency,[6],inactive
same,Potency,[7],inactive
same,Potency,[8],inactive
same,Potency,[10],inactive
same,Potency,[11],inactive
same,Potency,[12],inactive
same,Potency,[13],inactive
same,Potency,[14],inactive
same,Potency,[16],inactive
same,Potency,[17],inactive
same,Potency,[18],inactive
C=CCCC(=O)/C=C/C1C(C)=CCCC1(C)C (configuration not stated),Potency,[1],inactive
same,Potency,[3],34.7 µM (active)
same,Potency,[4],inactive
same,Potency,[5],inactive
same,Potency,[6],inactive
same,Potency,[7],inactive
same,Potency,[10],inactive
same,Potency,[11],inactive
same,Potency,[12],inactive
same,Potency,[13],inactive
same,Potency,[20],inactive
same,Potency,[14],inactive
same,Potency,[17],inactive
same,Potency,[18],inactive
Cc1nc2n(c(=O)c1CCN1CCC(c3noc4cc(F)ccc34)CC1)CCCC2,Potency,[1],3.01 µM (active)
same,Potency,[2],3.01 µM (active)
same,Potency,[3],inactive
same,Potency,[4],inactive
same,Potency,[6],inactive
same,Potency,[7],inactive
same,Potency,[8],inactive
same,Potency,[9],inactive
same,Potency,[10],inactive
same,Potency,[11],inactive
same,Potency,[12],inactive
same,Potency,[13],inactive
same,Potency,[14],3.01 µM (active)
same,Potency,[15],inactive
same,Potency,[16],inactive
same,Potency,[17],inactive
same,Potency,[18],inactive
CNc1ccc([N+](=O)[O-])cc1,Potency,[1],inactive
same,max response,[2],-13.4% (inactive)
same,Potency,[4],inactive
same,Potency,[5],inactive
same,Potency,[6],inactive
same,Potency,[7],inactive
same,Potency,[8],inactive
same,Potency,[9],inactive
same,Potency,[10],inactive
same,Potency,[11],inactive
same,Potency,[12],inactive
same,Potency,[13],inactive
same,Potency,[20],inactive
same,Potency,[14],inactive
same,Potency,[15],inactive
same,Potency,[16],inactive
same,Potency,[17],inactive
same,Potency,[18],43.4 µM (active)
c1ccc(SSc2ccccc2)cc1,Potency,[1],inactive
same,max response,[2],-15.4% (inactive)
same,Potency,[4],inactive
same,Potency,[5],inactive
same,Potency,[6],inactive
same,Potency,[7],inactive
same,Potency,[9],inactive
same,Potency,[10],inactive
same,Potency,[11],inactive
same,Potency,[12],inactive
same,Potency,[13],inactive
same,Potency,[14],inactive
same,Potency,[16],inactive
same,Potency,[17],inactive
same,Potency,[18],inactive
Cc1c(N)cccc1C(F)(F)F,Potency,[1],inactive
same,Potency,[3],inactive
same,Potency,[4],inactive
same,Potency,[5],inactive
same,Potency,[6],inactive
same,Potency,[7],inactive
same,Potency,[8],inactive
same,Potency,[9],inactive
same,Potency,[10],inactive
same,Potency,[11],inactive
same,Potency,[12],inactive
same,Potency,[13],inactive
same,Potency,[14],inactive
same,Potency,[16],inactive
same,Potency,[17],inactive
same,Potency,[18],inactive
O=c1[nH]c2ccccc2n1CCCN1CCN(C(c2ccccc2)c2ccccc2)CC1,Potency,[1],10.7 µM (active)
same,Potency,[2],12 µM (active)
same,Potency,[3],inactive
same,Potency,[6],23.9 µM (active)
same,Potency,[7],23.9 µM (active)
same,Potency,[8],inactive
same,Potency,[9],inactive
same,Potency,[10],inactive
same,Potency,[11],23.9 µM (active)
same,Potency,[12],inactive
same,Potency,[20],19 µM (active)
same,Potency,[14],21.3 µM (active)
same,Potency,[15],inactive
same,Potency,[16],inactive
same,Potency,[18],inactive
Clc1sc(Cl)c(Cl)c1Cl,Potency,[1],inactive
same,max response,[2],7.4% (inactive)
same,Potency,[3],inactive
same,Potency,[4],inactive
same,Potency,[5],inactive
same,Potency,[6],inactive
same,Potency,[7],inactive
same,Potency,[9],inactive
same,Potency,[10],inactive
same,Potency,[11],inactive
same,Potency,[12],inactive
same,Potency,[13],inactive
same,Potency,[20],inactive
same,Potency,[14],inactive
same,Potency,[15],inactive
same,Potency,[17],inactive
same,Potency,[18],inactive
COC1=C(OC)C(=O)C(CCCCCCCCCCO)=C(C)C1=O,Potency,[1],2.39 µM (active)
same,Potency,[2],5.35 µM (active)
same,Potency,[3],inactive
same,Potency,[4],inactive
same,Potency,[6],inactive
same,Potency,[7],inactive
same,Potency,[8],inactive
same,Potency,[9],inactive
same,Potency,[10],inactive
same,Potency,[11],inactive
same,Potency,[12],inactive
same,Potency,[20],4.25 µM (active)
same,Potency,[14],1.69 µM (active)
same,Potency,[15],inactive
same,Potency,[16],inactive
same,Potency,[17],inactive
